Shown is part of a subset that was picked to be rich in hits.
ROC1-CUL1 inh – human ROC1-CUL1 E3 ligase inhibition. P62877+Q13616. in vitro K48 di-Ub FRET, acceptor:donor ratio, 45 min. inhibition, % at 10 µM. 0.6% of 140,000 active; in the data active = inhibition above about 25%
Target sequence (P62877 whole entry, looked up): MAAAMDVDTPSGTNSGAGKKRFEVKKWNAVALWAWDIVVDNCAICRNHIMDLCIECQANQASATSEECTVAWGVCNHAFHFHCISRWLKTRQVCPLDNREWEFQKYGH
Target sequence (Q13616 whole entry, looked up): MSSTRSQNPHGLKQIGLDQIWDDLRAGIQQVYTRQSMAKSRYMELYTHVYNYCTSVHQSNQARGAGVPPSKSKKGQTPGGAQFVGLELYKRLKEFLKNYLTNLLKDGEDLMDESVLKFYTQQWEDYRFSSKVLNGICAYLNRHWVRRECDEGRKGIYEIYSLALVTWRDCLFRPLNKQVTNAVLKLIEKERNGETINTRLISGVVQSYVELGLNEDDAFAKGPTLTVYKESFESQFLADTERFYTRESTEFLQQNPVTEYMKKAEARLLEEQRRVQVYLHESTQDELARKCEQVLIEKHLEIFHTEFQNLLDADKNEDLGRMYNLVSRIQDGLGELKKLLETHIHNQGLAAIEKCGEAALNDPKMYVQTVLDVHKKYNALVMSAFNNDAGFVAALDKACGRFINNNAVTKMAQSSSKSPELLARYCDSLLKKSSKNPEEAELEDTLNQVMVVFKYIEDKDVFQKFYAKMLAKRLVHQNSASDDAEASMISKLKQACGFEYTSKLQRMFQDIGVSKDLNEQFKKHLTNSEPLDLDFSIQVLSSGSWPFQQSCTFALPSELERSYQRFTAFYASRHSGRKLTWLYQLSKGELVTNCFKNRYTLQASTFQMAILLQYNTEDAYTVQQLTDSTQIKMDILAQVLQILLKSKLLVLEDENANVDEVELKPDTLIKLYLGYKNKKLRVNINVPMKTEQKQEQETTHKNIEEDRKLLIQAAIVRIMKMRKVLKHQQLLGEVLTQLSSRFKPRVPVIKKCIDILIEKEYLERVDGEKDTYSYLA
A number is an active result; n = inactive.

SMILES	ROC1-CUL1 inh
Cc1cc(C)n2nc(C(=O)N3CCC4(CCCN(CC(C)(C)C)C4)C3)cc2n1 (configuration not stated)	29.1
N=C1C(Br)C(=O)Nc2nnc(-c3ccc(Cl)cc3)n21 (configuration not stated)	32
Cc1c(C(=O)O)cccc1-n1c(C)cc(/C=N/Nc2ccc([N+](=O)[O-])cn2)c1C	82
Cc1c(C(=O)N2CCOCC2)oc2c1-c1nn(CC(=O)NCc3cccc(Cl)c3)cc1CC2	n
C=C(C)CN(CC)c1ccc(C(=O)N2CCC(Oc3cccnc3)CC2)cn1	n
O=C1C2=CC(C=NCC(O)CO)C(=O)N2c2ccccc21 (configuration not stated)	25
O=[N+]([O-])c1ccc(N/N=C/c2cccn2-c2ccccc2)nc1	n
Cc1ccccc1NC(=O)C1C2c3ccccc3OC1(C)N=c1s/c(=C/c3cnn(C)c3C)c(=O)n12 (configuration not stated)	n
COc1ccc(C(=O)C2C(=O)C(=O)N(CCN(C)C)C2c2ccc(OCc3ccccc3)cc2)cc1 (configuration not stated)	n
COc1ccc(/C=C2\C(=O)NN(c3ccc(Cl)cc3)C2=O)cc1OC	n
O=C1N=C(c2ccccc2)N(c2ccccc2)C(=O)C1Sc1ccccc1 (configuration not stated)	n
CC(=O)OC1=C(c2c(C)cc(C)cc2C)C(=O)c2ccccc21	n
COc1cc(NC(=O)CCNS(=O)(=O)c2ccc3c(c2)CCN3C(=O)C2CC2)cc(OC)c1	n
COCCO[C@H]1[C@H](NC(=O)C(C)C)c2ccccc2C12CCN(Cc1cccc(O)c1)CC2	n
Cc1ccc(C(=O)C2C(c3ccc(Cl)c(Cl)c3)NC(=O)NC2(O)C(F)(F)F)cc1 (configuration not stated)	n
Cc1ccccc1NC(=O)Cc1cccs1	n
COc1ccc(CNC(=O)N=C2CN(CC(C)C)C(=O)c3ccccc32)c(OC)c1	28
Cc1ccccc1N1C(=O)CC(c2cn(Cc3ccccc3)c3ccccc23)C1=O (configuration not stated)	n
O=C1NC(=O)N(c2ccccc2F)C(=O)/C1=C/c1cccn1-c1ccc(Br)cc1	n
O=C1C(=Nc2ccccc2O)C(Cl)C(=O)N1c1cccc(Cl)c1 (configuration not stated)	n
COc1cc(OC)cc(N2C(=O)CSC23C(=O)Nc2ccccc23)c1 (configuration not stated)	n
Cc1cc(/C=C2\C(=O)NC(=S)N(c3ccc(Cl)cc3)C2=O)c(C)n1-c1ccc2ncccc2c1	n
c1ccc2nc3c(nc2c1)c1ccccc1n3CN1CCCCC1	n
CCC(C)NC(=O)c1c2c(nc3ccccc13)C(=O)N(C1CCCCC1)C2 (configuration not stated)	n
CC1=Nc2ccc(C(=O)Nc3ccc(F)cc3)cc2C(=O)C1	n
SMILES	ROC1-CUL1 inh
Clc1ccc(Cc2noc(-c3cccs3)n2)c(Cl)c1	n
CC(=O)Nc1sc2c(c1C(=O)c1ccccc1)CCCC2	n
CCCCCCCCCCCCCCCCCCN(C)c1ccc(/C=C/c2cc[n+](C)cc2)cc1	n
Cc1nnc(Sc2cc(=O)oc3ccccc23)s1	n
c1ccc(OCc2cn(-c3ccccc3)nn2)cc1	n
O=C1C=CC(=O)C(C(C=NCc2ccccc2)[N+](=O)[O-])=C1 (configuration not stated)	97
COc1cc(/C=c2/sc3n(c2=O)C(c2ccccc2Cl)C2=C(N=3)c3ccccc3CC2)ccc1OCc1ccc2c(c1)OCO2 (configuration not stated)	n
Cc1cc(C)n(CCC(=O)N/N=C/c2c[nH]c3ccccc23)n1	n
CCN(CC)c1ccc(/C=C2\C(=O)N(c3nnc(C)c(=O)[nH]3)N=C2C)cc1	57
Cc1nc(-c2ccccc2)cc(N2CCCCC2)n1	n
Cc1cc2n(n1)CCCN2C(=O)Nc1cccc(C)c1C	n
CCOc1cc(CNc2ccc(O)cc2)cc(Br)c1OCc1ccccc1	n
Cc1cccc(OCCSc2nc3ccccc3[nH]2)c1	n
CCCCC(=O)Nc1ccccc1NC(=O)C(C)C	n
CC1=NN(c2ccccc2)C(=O)C1N=Nc1cc(Cl)ccc1C(F)(F)F (configuration not stated)	n
CC(=O)OC1CC[C@](C)(C2CC[C@]3(C)C(C(C)CCCC(C)C)CCC3C2C(=O)O)C(=O)C1 (some centres not stated)	n
CCN(CC)CN1C(=O)S/C(=C/c2ccc(N(CC)CC)cc2)C1=O	n
Cc1ccc(S(=O)(=O)N2CCC(C(N)=O)(N3CCCCC3)CC2)c(C)c1	n
O=C1S/C(=C\c2cc(Br)cc(Cl)c2O)C(=O)N1Cc1ccc(F)cc1	40
O=C1NN(c2ccccc2)C(=O)/C1=C/c1cn(CCCOc2ccc(Cl)cc2)c2ccccc12	n
Cc1cc(N=C2NC(=O)/C(=C\c3ccc(Br)o3)S2)ccc1Cl	n
COc1ccc(-c2ccc(/C=C(/C#N)S(=O)(=O)c3ccccc3)o2)cc1	28.8
Cn1c(=O)c2c(ncn2CC(=O)Nc2ccc(S(=O)(=O)NCCc3ccccc3)cc2)n(C)c1=O	n
Cc1nn(-c2ccccn2)c2c1C1C(C2)C1(C)C (configuration not stated)	n
CC(C)CCCC(C)C1CCC2C3CC([N+](=O)[O-])=C4C[C@@H](Cl)CCC4(C)C3CCC12C (some centres not stated)	n
CC(C)Oc1ccc(CC2=NC(=S)NC2=O)cc1	n
CN1C(=O)C(Cc2cc(Cl)ccc2O)=NC1=S	27
